# According to PubChem BioAssay AID652031 (The Scripps Research Institute Molecular Screening Center, 2013):
# Among all 16,000 compounds or so, about 70 (0.4%) were called active. Rule as the data show it: active = inhibition above about 50%; inactive = the rest. Shown is part of a subset that was picked to be rich in actives.
# Target: Kappa-type opioid receptor (Homo sapiens) (UniProt P41145)
# Test: antagonists of human kappa opioid receptor OPRK1, Maybridge library (AID 652031)
# Conditions: OPRK1 cells, antagonist mode, fluorescence readout; at 9 µM; hits give high values
# Kappa-type opioid receptor (Homo sapiens), sequence (P41145 whole entry, looked up): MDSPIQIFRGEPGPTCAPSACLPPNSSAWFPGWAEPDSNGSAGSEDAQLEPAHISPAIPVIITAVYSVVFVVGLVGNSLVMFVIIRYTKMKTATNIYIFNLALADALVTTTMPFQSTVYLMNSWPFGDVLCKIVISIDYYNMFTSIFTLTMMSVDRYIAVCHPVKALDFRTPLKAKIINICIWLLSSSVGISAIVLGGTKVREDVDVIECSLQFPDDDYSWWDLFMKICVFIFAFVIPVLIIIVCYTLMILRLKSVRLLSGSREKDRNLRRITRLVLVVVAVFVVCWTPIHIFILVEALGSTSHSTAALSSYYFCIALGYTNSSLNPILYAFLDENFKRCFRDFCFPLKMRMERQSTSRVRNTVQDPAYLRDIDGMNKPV
row,SMILES,inhibition
1,CC(C)c1ccc(N2C(=O)/C(=C\c3ccc(-c4ccc([N+](=O)[O-])cc4)o3)SC2=S)cc1,8.3% (inactive)
2,CCOC(=O)CNC(=O)c1ccc(-c2cccc([N+](=O)[O-])c2)o1,9.9% (inactive)
3,CN(C)C(=S)Nc1ccc(Br)cc1Cl,12.1% (inactive)
4,CCOC(=O)c1cc(C)n(-c2cccc([N+](=O)[O-])c2)c1-c1ccccc1,-0.8% (inactive)
5,COc1cc(OC)nc(/N=C/c2nc(-c3ccccc3)oc2O)n1,5.7% (inactive)
6,CC(=O)c1nnc2cc(C)nn2c1C,28.9% (inactive)
7,CCSC(=O)NCc1ccccc1,-12.7% (inactive)
8,O=C(Nc1ccccc1)N1CCN(Cc2ccccc2)CC1,8.5% (inactive)
9,CCc1cnc(NS(=O)(=O)c2cc(Cl)sc2Cl)nc1-c1c(F)cccc1F,1.8% (inactive)
10,Cn1c(=O)c2c(ncn2Cc2nnc(-c3ccccc3)o2)n(C)c1=O,-5.9% (inactive)
11,O=C(c1ccc(Oc2ccc(Cl)cc2)c([N+](=O)[O-])c1)N1CCCC1,4.1% (inactive)
12,O=S(=O)(Cc1cccc(C(F)(F)F)c1)NCc1ccc2c(c1)OCO2,9.5% (inactive)
13,CNC(=O)c1ccccc1I,-1.2% (inactive)
14,c1ccc(C2=NCCN=C2c2ccccc2)cc1,-1.9% (inactive)
15,O=C(CN1CCOCC1)NNC(=O)c1cccs1,9.5% (inactive)
16,O=[N+]([O-])c1ccc2ncccc2c1-n1cccc1,-23.5% (inactive)
17,CSc1nc(N/C=C(\C#N)C(=O)c2cccs2)n2nc(C)cc2n1,9.3% (inactive)
18,C/C(=N\NC(=S)Nc1cccc(F)c1)c1ccco1,14.4% (inactive)
19,O=C(c1ccccc1I)c1c[nH]c2ccccc12,2.4% (inactive)
20,CC(C)(C)C(=O)Nc1c(Br)c(C2CC2)nn1-c1ccccc1,4.1% (inactive)
21,Cn1cccc1CNC(=O)c1cc(F)cc2c1OCOC2,11.7% (inactive)
22,O=C1CCC(=O)N(c2ccccc2)N1,14.7% (inactive)
23,O=C(c1ccc(F)cc1)C1CCN(Cc2cn[nH]c2-c2ccccc2)CC1,-2.9% (inactive)
24,COc1ccc(/C(C)=N/Nc2c([N+](=O)[O-])cc(C(F)(F)F)cc2[N+](=O)[O-])cc1CC#N,-23.7% (inactive)
25,Cc1ccc(NC(C(=O)O)c2ccccc2)cc1 (stereo not drawn),-11.7% (inactive)
26,FC(F)(F)c1ccc(/C=N/Nc2nccc(C(F)(F)F)n2)cc1,6.7% (inactive)

row,SMILES,inhibition
1,CN(C)NC(=O)c1csnc1-c1c(Cl)cccc1Cl,36.6% (inactive)
2,COC(=O)c1ccccc1N(C)C(=O)c1cc(OC)c(OC)c(OC)c1,2.6% (inactive)
3,O=[N+]([O-])c1cc(C(F)(F)F)ccc1OCCO,6.7% (inactive)
4,N#CCCSc1sc(=S)sc1SCCC#N,-2.5% (inactive)
5,CCOC(=O)CN1C(=O)/C(=C\c2ccc(C)o2)N=C1c1ccccc1,3.1% (inactive)
6,CCOC(=O)COc1cccc2c(C)cc(=O)oc12,-1.5% (inactive)
7,Cc1nc2c(ncn2-c2ccccc2)c(=O)n1NC(=O)CN1CCCC1,1.8% (inactive)
8,CCOC(=O)NC(=O)/C(=C/NC(C)C)C(=O)OCC,5.6% (inactive)
9,N/C(=N\OC(=O)CCn1cccc(C(F)(F)F)c1=O)c1ccc(OC(F)(F)F)cc1,3.1% (inactive)
10,O=c1o[nH]c(-c2ccccc2)c1N=Nc1c(F)cccc1Cl,4.9% (inactive)
11,NC(N)=N/C(N)=N/c1nnc(C(F)(F)F)s1,13.1% (inactive)
12,N/C(=N\OC(=O)c1cccc(Cl)c1)c1ccc2nonc2c1,3% (inactive)
13,O=c1[nH]c2cc(Cl)c(Cl)cc2n1-c1ccncc1,-14.5% (inactive)
14,O=C(CSc1ccc(Cl)cc1)NCCSCc1ccco1,15.7% (inactive)
15,COC(=O)CCN1CCc2cc(N=Nc3ccc(C(F)(F)F)cc3)ccc21,15.2% (inactive)
16,Cc1ccc([N+](=O)[O-])c(C(=O)NCC(=O)O)c1,-15.5% (inactive)
17,CCCN(CCC)S(=O)(=O)c1ccc(C(=O)Oc2c(C)cccc2OC)cc1,-3.1% (inactive)
18,O=S(=O)(CCSc1ccccc1NS(=O)(=O)c1cccs1)c1ccc(Cl)cc1,-16.4% (inactive)
19,CCOC(=O)/C(C#N)=C/NNc1c(C)csc1C(=O)OC,8.8% (inactive)
20,CC(=O)OCC(=O)[C@@]1(O)[C@H](C)CC2C3CCC4=CC(=O)C=CC4(C)C3=CCC21C (stereo partly drawn),0.2% (inactive)
21,Cn1cnc(S(=O)(=O)Nc2ccc3[nH]ccc3c2)c1,-0.5% (inactive)
22,CO/N=C(/C)c1ccc2c(c1)CCO2,10.8% (inactive)
23,Clc1cncc(Cl)c1N/N=C/C1CC2C=CC1C2 (stereo not drawn),1.3% (inactive)
24,CC(C)(C)C(=O)NNC(=O)c1ccc(Oc2ccc(C3SCCS3)cc2)o1,30.1% (inactive)
25,CC(CC(=O)O)Oc1ccc(Cl)cc1[N+](=O)[O-] (stereo not drawn),-0.1% (inactive)
26,CC(=O)Nc1ccc(/C(N)=N/O)cc1,9.1% (inactive)

row,SMILES,inhibition
1,O=C(NCc1ccc(F)cc1F)c1cc(C(F)(F)F)cc(C(F)(F)F)c1,2.1% (inactive)
2,O=C(Nc1ccc(I)cc1Cl)C(=S)NCc1cccs1,-3.3% (inactive)
3,CC(=O)c1cc([N+](=O)[O-])c(NC2CCCCC2)s1,-27.9% (inactive)
4,O=C(CSC1=NCCc2ccccc21)Nc1ccc(F)cc1F,-6.1% (inactive)
5,CCCN(CCC)S(=O)(=O)c1ccc(C(=O)NNC(=O)c2cc(OC)c(OC)c(OC)c2)cc1,-2.1% (inactive)
6,Cc1ccccc1C(=O)NNC(=O)c1ccccc1C1=NCCCN1,-4.3% (inactive)
7,CN(n1cnc2ccccc2c1=O)S(=O)(=O)c1cc(Cl)sc1Cl,4.5% (inactive)
8,CN(C)c1cc(-c2cc(Cl)sc2Cl)oc(=O)c1Cl,-5% (inactive)
9,COC(=O)/C=C/c1cn(C2OCC(CO)C2O)c(=O)[nH]c1=O (stereo not drawn),-22% (inactive)
10,Cc1ccc(S(=O)(=O)NC(=O)NNc2ncnc3scc(-c4ccccc4)c23)cc1,-34.5% (inactive)
11,Cc1nc(C(F)(F)F)ccc1NC(=O)/C=C\C(=O)O,-4.6% (inactive)
12,Cc1nc(C(F)(F)F)ccc1C(=O)NCCNc1ncccc1C(F)(F)F,-36.9% (inactive)
13,O=C(CSc1nc2ccccc2o1)N1CCC(n2cccc2)CC1,1.7% (inactive)
14,CC(N)=NCCc1ccncc1,-6% (inactive)
15,COc1c(/C(N)=N/O)cc(C)c2c1CCC2,-7.6% (inactive)
16,CC(C)CCOS(=O)(=O)c1ccc2c(c1)Cc1cc(S(=O)(=O)OCCC(C)C)ccc1-2,-2.5% (inactive)
17,Cc1noc(C)c1C(=O)N1CCOCC1,0.6% (inactive)
18,CCCc1nc(N)ncc1C(=O)OCC,-2.5% (inactive)
19,Cc1ccc(S(=O)(=O)NNC(=S)NC(C)(C)C)cc1,-0.7% (inactive)
20,CCOC(=O)Cc1nc(N)ncc1C(=O)OCC,17.3% (inactive)
21,O=c1[nH]cc(Br)c(=O)[nH]1,6.1% (inactive)
22,OC(CNCCNc1nccc(C(F)(F)F)n1)COc1ccc(Cl)c(Cl)c1 (stereo not drawn),-9.3% (inactive)
23,CSc1nnc(-c2ccc(C(F)(F)F)cn2)o1,-0.1% (inactive)
24,O=c1c2c(nc3nc[nH]n13)CCC2,-20.2% (inactive)
25,CN(C(=O)Nc1ccc(Cl)cc1)n1cnc2ccccc2c1=O,-1.9% (inactive)
26,O=C(Nc1ccc(F)cc1OC(F)(F)F)N1CCC(O)CC1,-18% (inactive)

row,SMILES,inhibition
1,C=CCn1c(SCC(=O)Nc2nnc(-c3cccs3)s2)nnc1-c1ccco1,8.8% (inactive)
2,O=C(CCc1ccc(O)cc1)N/N=C/c1cc(Cl)cc(Cl)c1O,6.4% (inactive)
3,N#Cc1c(C2CCCCC2)[nH]c(=S)[nH]c1=O,-2.7% (inactive)
4,COc1ccc(OC(=O)/C=C/c2sc3ccccc3c2C)cc1,8.8% (inactive)
5,Cc1cc(-c2noc(-c3cccs3)n2)no1,-20.2% (inactive)
6,O=c1cc(-c2ccccc2)cc(-c2ccccc2)o1,-11.3% (inactive)
7,Cc1c(C)c(C)c(CSC(=N)CC#N)c(C)c1C,-7.6% (inactive)
8,N#C/C(=C\c1sccc1Oc1ccccc1)S(=O)(=O)c1ccc(C(F)(F)F)cn1,-9.5% (inactive)
9,O=C(Nc1ccccc1C(F)(F)F)N1CCCC1c1cccnc1 (stereo not drawn),-12.3% (inactive)
10,CC1(C)CC(=O)C(N=Nc2c(F)cccc2F)=C(O)C1,-7.3% (inactive)
11,N#C/C(=C\c1cccn1S(=O)(=O)c1ccccc1)C(=O)c1ccccc1,7.4% (inactive)
12,COC(=O)c1ccc(/C=C2\C(=O)Nc3ccccc32)n1-c1ccc(F)cc1,84.7% (active)
13,COC(=O)C1=C(NNc2ccccc2)CSC1,8.6% (inactive)
14,S=C(Nc1cccnc1)N1CCCN(Cc2ccc(Cl)cc2Cl)CC1,4.7% (inactive)
15,CCOC(=O)N1CCN(CC(O)COc2ccc(OC(F)(F)F)cc2)CC1 (stereo not drawn),3.6% (inactive)
16,CCN(CCN1C(=O)CCC1=O)c1cccc(NC(C)=O)c1,-3.7% (inactive)
17,Cc1ccc(/C=c2\sc3nc4ccccc4n3c2=O)o1,53.6% (active)
18,N#Cc1ccc(OS(=O)(=O)c2cc(C(F)(F)F)cc(C(F)(F)F)c2)cc1,-5.9% (inactive)
19,O=C(Nc1ccccc1N1CCOCC1)C1CCN(c2nccc(C(F)(F)F)n2)CC1,9.4% (inactive)
20,O=C(CSc1nnc(-c2ccncc2)n1Cc1ccccc1)Nc1nnc(-c2ccco2)s1,2.3% (inactive)
21,CCO/N=C\c1nn(S(C)(=O)=O)cc1Br,-12.1% (inactive)
22,NC(=O)C1CCN(CC(O)COc2ccc(Cl)c(Cl)c2)CC1 (stereo not drawn),-8.2% (inactive)
23,Cc1oc(-c2ccc(Cl)cc2)cc1C(=O)O/N=C(\N)Cc1nc2cccnc2n1C1CC1,-10.9% (inactive)
24,N#Cc1cccnc1NNC(=O)Nc1ccc(OCc2ccccc2)cc1,13.7% (inactive)
25,Cc1ccc2c(c1)C(=O)C(=O)S2,-13.9% (inactive)
